# Assay results published in PubChem BioAssay (Tox21).
# Inconclusive results are not listed. A number with no mark means an inactive call. Calls follow the shape of the full dose curve.
# Target: Retinoic acid receptor RXR-alpha (Homo sapiens) (UniProt P19793)
# Test: qHTS assay to identify small molecule agonists of the RXR signaling pathway (AID 1159527); also: nearly all actives have a fitted effect of over 35% in size
# Conditions: HEK293T RXRa-UAS-bla, beta-lactamase ratio, 16 h; series mostly up to 76.8 µM; activation: at the top concentration
# Outline: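 qHTS of the Tox21 10K library in GeneBLAzer RXR-alpha HEK 293T cells carrying a beta-lactamase reporter […]; 16 hr treatment, 9-cis retinoic acid as agonist control, FRET read-out.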
# % is scaled to controls: 0 for no effect and ±100 for the full control effect.
# Sequence of Retinoic acid receptor RXR-alpha (Homo sapiens) (P19793 whole entry, looked up): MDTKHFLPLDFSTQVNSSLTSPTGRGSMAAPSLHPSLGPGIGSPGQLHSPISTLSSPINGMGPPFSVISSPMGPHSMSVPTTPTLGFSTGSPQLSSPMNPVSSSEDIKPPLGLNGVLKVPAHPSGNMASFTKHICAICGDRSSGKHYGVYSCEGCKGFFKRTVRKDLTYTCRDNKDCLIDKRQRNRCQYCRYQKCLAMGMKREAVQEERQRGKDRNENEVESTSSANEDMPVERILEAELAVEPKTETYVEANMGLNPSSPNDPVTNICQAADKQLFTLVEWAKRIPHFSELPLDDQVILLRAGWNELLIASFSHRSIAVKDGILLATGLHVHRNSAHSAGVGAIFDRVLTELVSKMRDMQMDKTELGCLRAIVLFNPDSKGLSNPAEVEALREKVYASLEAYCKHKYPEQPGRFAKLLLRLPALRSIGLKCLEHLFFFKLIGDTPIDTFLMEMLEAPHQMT
row,SMILES,activation
1,N#Cc1ccc(N(CC(N)=O)CC(F)(F)F)cc1C(F)(F)F,-4.33%
2,O=C(N[C@@H]1N=C(c2ccccc2F)c2cccc3c2N(CC3)C1=O)c1cc2ccccc2[nH]1,-1.51% [at 35.3 µM]
3,O=S(=O)(O)F,7.64%
4,O=[N+]([O-])c1ccc(Cl)c(Cl)c1Cl,-11.4%
5,CCN(CC)CCc1c[nH]c2ccccc12,-0.0088%
6,CC(Cl)CCl (centres undefined),5.79%
7,[O-][Cl+3]([O-])([O-])O,-1.62%
8,COC(=O)c1ccccc1S(=O)(=O)NC(=O)Nc1nc(C)nc(OC)n1,10.6%
9,CC1CN1 (centres undefined),-2.7%
10,c1cc[n+]2c(c1)-c1cccc[n+]1CC2,6.38% [at 35.3 µM]
11,ClSC(Cl)(Cl)Cl,6.42%
12,O=C(Nc1ccc(F)cc1F)c1cccnc1Oc1cccc(C(F)(F)F)c1,-2.18%
13,CCC(C)c1cccc(C(C)CC)c1O (centres undefined),7.86%
14,ClCBr,-5.8%
15,O=[N+]([O-])c1ccccc1-c1ccccc1,-12.8%
16,O=c1c2ccccc2c(=O)c2c1cc(Cl)c1[nH]c3c([nH]c12)c(Cl)cc1c(=O)c2ccccc2c(=O)c13,-4.34%
17,CCC1(CC)C(=O)N=C(O)NC1=O,13%
18,CC(C)NCC(O)c1ccccc1Cl (centres undefined),10.2% [at 35.3 µM]
19,CC(C)N(C(=O)SC/C(Cl)=C/Cl)C(C)C,3.53%
